Measured values: PubChem BioAssay (NCATS)
Records with an inconclusive call do not appear. Activity calls are given as the source filed them. Unless noted, the call rests on the fitted dose curve; in most records, active means well fitted curve in the direction sought with a large enough effect; inconclusive means small, poorly fitted or top-dose-only effect, or another doubt; inactive means no such curve, though single readings can be large; an effect the other way counts as inactive or inconclusive.

Key:
[1] = Cell Viability - BJ (AID 421; calls by dose curve;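 further: potency means the concentration at half of the fitted maximal effect; cells exposed to compound for 40 hours at 37 °C before readout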); conditions: BJ fibroblast viability, qHTS
Summary of the method: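 Quantitative HTS: ATP depletion in BJ cells after 40 hr compound exposure in complete culture medium, detected with CellTiter-Glo; AC50 from standard Hill fits.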

[2] = Cell Viability - Jurkat (AID 426;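 active means dose-dependent loss of cell ATP signal giving a full or clear fitted curve, ranked by lower potency value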; further: potency means the concentration at half of the fitted maximal effect); conditions: qHTS
Summary of the method: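 Seed 5000 Jurkat E6-1 cells/well; add compound; incubate 40 hr at 37 °C; add CellTiter-Glo; wait 20 min at room temperature; read luminescence. Fit concentration-response with Hill equation for AC50.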

[3] = Cell Viability - Hek293 (AID 427;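 active means compounds whose dose-response curve shows a full or clear partial loss of cell viability, called from curve shape rather than a numeric limit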;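 further: potency means the concentration at half of the fitted maximal effect; cells exposed to compound for 40 hours at 37 °C before reading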); conditions: qHTS
Summary of the method: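 AC50 values derive from Hill-modelled concentration-response of ATP-based luminescence, normalized between DMSO-only and 100 uM tamoxifen controls. Cells were exposed in complete culture medium for 40 hr at 37 °C before detection.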

[4] = Cell Viability - HepG2 (AID 433; calls by dose curve;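 further: potency means the concentration at half of the fitted maximal effect; potency for ATP loss meaning cytotoxicity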); conditions: qHTS
Summary of the method: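 HepG2 cells, 1500 per well, treated 40 hr at 37 °C in complete medium; viability from intracellular ATP by CellTiter-Glo luminescence. Normalized to DMSO and 100 uM tamoxifen; AC50 from Hill fit of qHTS concentration-response.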

[5] = Cell Viability - MRC5 (AID 434; calls by dose curve;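 further: potency means the concentration at half of the fitted maximal effect; potency reflects cytotoxicity seen as loss of intracellular ATP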); conditions: MRC5 lung fibroblast viability, qHTS
Summary of the method: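 qHTS cytotoxicity in human lung fibroblast MRC5 cells; 40 hr treatment, 37 °C; cellular ATP by luciferase luminescence; DMSO = 0%, 100 uM tamoxifen = 100% inhibition; Hill-fit AC50.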

[6] = target: Mitogen-activated protein kinase 10 (Mus musculus) (UniProt Q61831); assay: JNK3 AlphaScreen Assay (AID 530; active means well fitted curve in either direction with a large enough effect, not every such curve was filed as active;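 further: kinase came from lysate of stimulated human HepG2 cells; signal reports phosphorylation of biotinylated GST-cJun 1-79 at Ser73 with 10 µM ATP; on the % scale 0 is the no-effect control and ±100 the full control effect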); conditions: JNK3 lysate, c-Jun phosphorylation; series mostly up to 57.1 µM
Summary of the method: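 Room-temperature AlphaScreen kinase assay; pre-activated HepG2 lysate as JNK3 source, biotin-GST-cJun(1-79) substrate, 10 uM ATP, compound 15 min preincubation.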

[7] = Cell Viability - N2a (AID 540); conditions: N2a mouse neuroblastoma cell viability; activity change, negative = cytotoxicity: at 92.2 µM (top of the series);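 further: plate controls were DMSO alone for no effect and tamoxifen control for full effect; nearly all actives have a fitted effect of over 45% in size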
Summary of the method: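 First, 1500 N2a cells per well incubate 5 hr at 37 °C; next, compounds are added and incubated 40 hr at 37 °C; finally CellTiter-Glo is added and luminescence read after 20 min, with AC50 derived by Hill modeling.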

[8] = Cell Viability - NIH 3T3 (AID 541); conditions: NIH 3T3 cell viability, qHTS; activity change, negative = cytotoxicity: at 92.2 µM (top of the series);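 further: plate controls were DMSO alone for no effect and tamoxifen positive control for full effect; nearly all actives have a fitted effect of over 25% in size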
Summary of the method: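 AC50 values reflect concentration-dependent loss of intracellular ATP in NIH 3T3 cells after 40 hr treatment in complete culture medium, quantified by luciferase-based luminescence.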

[9] = Cell Viability - HUV-EC-C (AID 542); conditions: HUV-EC-C endothelial cell viability, qHTS; series mostly up to 92.2 µM; further: on the % scale 0 is the no-effect control and ±100 the full control effect; nearly all actives have a fitted effect of over 35% in size
Summary of the method: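 Decrease in cellular ATP, quantified by luciferase luminescence, reflects toxicity in normal human vascular endothelial HUV-EC-C cells given compound for 40 hr in complete culture medium. Values are AC50s from concentration-response curves.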

[10] = Cell Viability - H-4-II-E (AID 543); conditions: H-4-II-E rat hepatoma viability; series mostly up to 92.2 µM; further: on the % scale 0 is the no-effect control and ±100 the full control effect; nearly all actives have a fitted effect of over 35% in size
Summary of the method: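 Here, cytotoxicity is measured in the rat hepatoma line H-4-II-E as loss of intracellular ATP after 40 hr compound treatment, detected by luciferase luminescence.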

[11] = Cell Viability - SH-SY5Y (AID 544); conditions: SH-SY5Y neuroblastoma cell viability; viability change, negative = cytotoxic: at 92.2 µM (top of the series); further: nearly all actives have a fitted effect of over 55% in size
Summary of the method: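 Cytotoxicity is scored as a concentration-dependent fall in intracellular ATP in human SH-SY5Y cells treated 40 hr in complete culture medium. Potency is expressed as AC50 from a Hill equation fit.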

[12] = Cell Viability - Renal Proximal Tubule (AID 545); conditions: renal proximal tubule cells viability, primary cells of rat origin; series mostly up to 91.7 µM; further: nearly all actives have a fitted effect of over 40% in size
Summary of the method: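 Rat renal proximal tubule primary cells, 1000/well, exposed to compounds for 40 hr at 37 °C in complete medium; cellular ATP read by CellTiter-Glo luminescence. AC50 from concentration-response fitted with standard Hill equation.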

[13] = Cell Viability - Mesenchymal (AID 546); conditions: mesenchymal cells viability, qHTS; series mostly up to 91.7 µM;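 further: cells exposed to compound for 40 hours before reading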
Summary of the method: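 AC50 values reflect the drop in intracellular ATP in a human kidney mesenchymal line derived from normal glomeruli. Treatment lasts 40 hr at 37 °C in complete medium, and the signal comes from CellTiter-Glo luminescence.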

[14] = Cellular Toxicity (caspase-3) HepG2 (AID 654); conditions: HepG2 caspase-3 activation, luminescence; series mostly up to 92.2 µM;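 further: cells exposed to compound for 16 hours before reading; 0% = DMSO alone and 100% = caspase signal from 100 µM tamoxifen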
Summary of the method: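 qHTS, HepG2, 1500 cells/well, complete medium; cpd 16 h 37 °C; Caspase-Glo 3/7, 20 min RT; lum. Norm: DMSO vs 100 uM tamoxifen; AC50 Hill fit.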

[15] = Cellular Toxicity (caspase-3) Jurkat (AID 655); conditions: Jurkat caspase-3 activation, luminescence; caspase-3 activation: at 92.2 µM (top of the series), DMSO = 0%, tamoxifen = 100%;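 further: cells exposed to compound for 16 h at 37 °C before reading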
Summary of the method: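 Jurkat cells (5000/well) in complete medium exposed 16 h at 37 C; caspase-3/7 activity read by Caspase-Glo luminescence after 20 min at room temperature. Normalized to DMSO and 100 uM tamoxifen; AC50 from Hill fits.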

[16] = Cellular Toxicity (caspase-3) HUV-EC-C (AID 656); conditions: HUV-EC-C cells, caspase-3 activation (apoptosis), vehicle = 0, 100 µM tamoxifen = 100%; series mostly up to 92.2 µM
Summary of the method: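 HUV-EC-C cells (1000/well) in complete medium, compound-treated 16 h at 37 °C; caspase-3/7 activity read by Caspase-Glo 3/7 luminescence. Normalized to DMSO (basal) and 100 uM tamoxifen (100%); AC50 from Hill-equation concentration-response fits.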

[17] = Cellular Toxicity (caspase-3) SHSY5Y (AID 657); conditions: SH-SY5Y caspase-3 activation, DMSO zero, 10 µM staurosporine = 100%; series mostly up to 91.7 µM
Summary of the method: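 SH-SY5Y human neuroblastoma cells, 1500/well, exposed to compound for 16 hours at 37 °C in complete medium. Caspase-3/7 activity read by Caspase-Glo luminescence after 1 hr at room temperature, normalized to DMSO and 10 uM staurosporine; AC50 from Hill fit.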

[18] = Cellular Toxicity (caspase-3) BJ (AID 658); conditions: BJ fibroblasts, luminescence, normalized: DMSO 0%, staurosporine 100%; series mostly up to 91.7 µM
Summary of the method: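 Readout: Caspase-Glo 3/7 luminescence increase in BJ cells after 16 hr treatment at 37 °C. Staurosporine and tamoxifen served as positive controls; AC50 values came from Hill modelling of data normalized to DMSO and 10 uM staurosporine.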

[19] = Cellular Toxicity (caspase-3) MRC-5 (AID 659); conditions: MRC-5 cells, luminescence, normalized: DMSO 0%, 10 µM staurosporine 100%; series mostly up to 91.7 µM
Summary of the method: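 Concentration-dependent caspase 3/7 activation is measured in human normal lung fibroblasts (MRC-5) following 16-hour treatment. AC50 values come from standard Hill-equation modeling of luminescence normalized to DMSO and 10 uM staurosporine.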

[20] = Cell Viability - SK-N-SH (AID 435; calls by dose curve;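 further: potency means the concentration at half of the fitted maximal effect; compound exposure lasted 40 h at 37 °C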); conditions: SK-N-SH neuroblastoma cell viability qHTS
Summary of the method: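 SK-N-SH neuroblastoma cells (1500/well) treated 40 h at 37 °C in complete medium; viability read as cellular ATP by CellTiter-Glo luminescence. Normalized to DMSO and 100 uM tamoxifen; AC50 from Hill fits of qHTS concentration-response.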

CC(C)(C)OC=O
inactive: Potency [1] > 92 µM | Potency [2] > 92 µM | Potency [3] > 92 µM | Potency [4] > 92 µM | Potency [5] > 92 µM | outcome [6] | activity change, negative = cytotoxicity [7] -8.52% | Potency [8] | Potency [9] | Potency [10] | Potency [11] | Potency [12] | Potency [13] | Potency [14] | caspase-3 activation [15] -1.27% | outcome [16] | outcome [17] | outcome [18] | outcome [19]

FB(F)F
inactive: Potency [1] > 92 µM | Potency [2] > 92 µM | Potency [3] > 92 µM | Potency [4] > 92 µM | Potency [5] > 92 µM | Potency [20] > 92 µM | outcome [6] | activity change, negative = cytotoxicity [7] 5.96% | Potency [9] | Potency [10] | Potency [11] | Potency [13] | Potency [14] | caspase-3 activation [15] 1.14% | outcome [16] | outcome [17] | outcome [18] | outcome [19]

O=Cc1ccc(C(=O)O)cc1
inactive: Potency [1] > 92 µM | Potency [2] > 92 µM | Potency [3] > 92 µM | Potency [4] > 92 µM | Potency [5] > 92 µM | Potency [20] > 92 µM | activity change, negative = cytotoxicity [7] -12.7% | Potency [8] | Potency [9] | Potency [10] | Potency [11] | Potency [12] | Potency [13] | caspase-3 activation [15] 0.522% | outcome [16] | outcome [17] | outcome [18]

CCC1CO1 (stereo unspecified)
inactive: Potency [1] > 92 µM | Potency [2] > 92 µM | Potency [3] > 92 µM | Potency [4] > 92 µM | Potency [5] > 92 µM | outcome [6] | activity change, negative = cytotoxicity [7] -4.66% | Potency [8] | Potency [9] | Potency [10] | Potency [11] | Potency [12] | Potency [13] | Potency [14] | caspase-3 activation [15] 1.29% | outcome [16] | outcome [17] | outcome [18] | outcome [19]

Cc1c(N)cccc1[N+](=O)[O-]
inactive: Potency [1] > 92 µM | Potency [2] > 92 µM | Potency [3] > 92 µM | Potency [4] > 92 µM | Potency [5] > 92 µM | Potency [20] > 92 µM | activity change, negative = cytotoxicity [7] 3.87% | Potency [8] | Potency [9] | Potency [10] | Potency [11] | Potency [12] | Potency [13] | Potency [14] | caspase-3 activation [15] 2.77% | outcome [16] | outcome [17] | outcome [18] | outcome [19]

CC=C(Cl)Cl
inactive: Potency [1] > 92 µM | Potency [2] > 92 µM | Potency [3] > 92 µM | Potency [4] > 92 µM | Potency [5] > 92 µM | outcome [6] | activity change, negative = cytotoxicity [7] -2.96% | Potency [8] | Potency [9] | Potency [10] | Potency [11] | Potency [12] | Potency [13] | Potency [14] | outcome [16] | outcome [17] | outcome [18] | outcome [19]

CCCCC(=O)N(C)C
inactive: Potency [1] > 92 µM | Potency [2] > 92 µM | Potency [3] > 92 µM | Potency [4] > 92 µM | Potency [5] > 92 µM | Potency [20] > 92 µM | activity change, negative = cytotoxicity [7] -2.03% | Potency [8] | Potency [9] | Potency [10] | Potency [11] | Potency [13] | Potency [14] | caspase-3 activation [15] -0.841% | outcome [17] | outcome [18] | outcome [19]

Cc1ccc2oc(=O)ccc2c1
inactive: Potency [1] > 92 µM | Potency [2] > 92 µM | Potency [3] > 92 µM | Potency [4] > 92 µM | Potency [5] > 92 µM | Potency [20] > 92 µM | outcome [6] | activity change, negative = cytotoxicity [7] -1.53% | Potency [9] | Potency [10] | Potency [12] | Potency [13] | Potency [14] | caspase-3 activation [15] 0.624% | outcome [17] | outcome [18] | outcome [19]

CCC(C)O (stereo unspecified)
inactive: Potency [1] > 92 µM | Potency [2] > 92 µM | Potency [3] > 92 µM | Potency [4] > 92 µM | Potency [5] > 92 µM | outcome [6] | activity change, negative = cytotoxicity [7] -8.95% | Potency [8] | Potency [9] | Potency [10] | Potency [11] | Potency [12] | Potency [13] | Potency [14] | outcome [16] | outcome [17] | outcome [18] | outcome [19]

[O-]/[N+](=N\O)c1ccccc1
inactive: Potency [1] > 92 µM | Potency [2] > 92 µM | Potency [3] > 92 µM | Potency [4] > 92 µM | Potency [5] > 92 µM | Potency [20] > 92 µM | activity change, negative = cytotoxicity [7] 0.0649% | Potency [9] | Potency [10] | Potency [11] | Potency [12] | Potency [13] | Potency [14] | caspase-3 activation [15] -1.18% | outcome [16] | outcome [17] | outcome [18] | outcome [19]

O=C(O)c1ccccc1Cl
inactive: Potency [1] > 92 µM | Potency [2] > 92 µM | Potency [3] > 92 µM | Potency [4] > 92 µM | Potency [5] > 92 µM | Potency [20] > 92 µM | activity change, negative = cytotoxicity [7] -6.85% | Potency [8] | Potency [9] | Potency [10] | Potency [11] | Potency [12] | Potency [13] | Potency [14] | caspase-3 activation [15] -0.163% | outcome [16] | outcome [17] | outcome [18] | outcome [19]

C=CC(=O)NC(C)C
inactive: Potency [1] > 92 µM | Potency [2] > 92 µM | Potency [3] > 92 µM | Potency [4] > 92 µM | Potency [5] > 92 µM | outcome [6] | activity change, negative = cytotoxicity [7] 4.17% | Potency [8] | Potency [9] | Potency [10] | Potency [11] | Potency [13] | Potency [14] | caspase-3 activation [15] -1.34% | outcome [16] | outcome [17] | outcome [18]
